Only a selection was taken, and hits are over-represented in it overall.
LmPK inh = LmPK (Leishmania mexicana) enzyme inhibition | Q27686 | purified LmPK, Kinase-Glo ATP luminescence, 1 h | Potency, µM (series often up to 57.5 µM), for the others: at the top dose activity change, negative = inhibition, hits mostly inhibitors | 290,000 compounds, 0.37% hits | AID 1721; active = well fitted curve in the direction sought with a large enough effect; inconclusive = small, poorly fitted or top-dose-only effect, or another doubt; inactive = no such curve, though single readings can be large; an effect the other way counts as inactive or inconclusive; note: potency is the fitted concentration of half-maximal effect; % is set by controls: 0 for no effect and ±100 for the full control effect
Target sequence (Q27686 whole entry, looked up): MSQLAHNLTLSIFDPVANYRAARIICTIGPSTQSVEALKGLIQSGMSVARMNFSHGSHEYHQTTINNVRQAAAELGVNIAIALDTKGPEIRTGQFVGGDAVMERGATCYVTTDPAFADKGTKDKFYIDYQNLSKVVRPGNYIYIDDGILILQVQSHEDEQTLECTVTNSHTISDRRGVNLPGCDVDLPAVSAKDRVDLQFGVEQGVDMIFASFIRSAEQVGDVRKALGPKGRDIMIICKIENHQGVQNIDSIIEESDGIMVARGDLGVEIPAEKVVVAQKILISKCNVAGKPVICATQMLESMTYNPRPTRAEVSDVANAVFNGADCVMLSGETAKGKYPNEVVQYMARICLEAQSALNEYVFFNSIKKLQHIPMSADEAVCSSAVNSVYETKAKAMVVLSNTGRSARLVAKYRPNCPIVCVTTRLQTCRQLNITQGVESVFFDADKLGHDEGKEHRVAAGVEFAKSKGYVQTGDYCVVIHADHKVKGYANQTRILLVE
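In 50 mM imidazole pH 7.2 with 7 mM MgCl2, LmPK (0.1 nM) turned over PEP (0.5 mM) and ADP (0.1 mM) for 1 h at room temperature. Luciferase read-out of ATP.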
Tb PYK inh = T. brucei pyruvate kinase inhibition; TbPYK enzyme, Kinase-Glo Plus ATP luminescence, 45 min; Potency, µM (series often up to 76.8 µM), without a hit: at the top dose activity, negative = inhibition, actives largely listed as inhibitors; 410,000 compounds, 0.12% hits; active = well fitted curve in the direction sought with a large enough effect; inconclusive = small, poorly fitted or top-dose-only effect, or another doubt; inactive = no such curve, though single readings can be large; an effect the other way counts as inactive or inconclusive; note: potency is the fitted concentration of half-maximal effect; % is set by controls: 0 for no effect and ±100 for the full control effect; nearly all actives have a fitted effect of over 50% in size
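Enzyme and substrate buffer are dispensed first and compound is pin-transferred. ADP at 130 uM final then starts the reaction, which runs 45 min at room temperature. Detection reagent is added for 10 min before luminescence is imaged.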
SARS PLP yeast = SARS-CoV PLP inhibition in yeast. Potency, µM (doses to about 32.9 µM), inactives show at the highest dose activity, positive = growth rescue, usual class: activators. AID 485353. S. cerevisiae expressing SARS-CoV PLpro, growth rescue. 330,000 compounds, 0.19% hits; note: potency is the fitted concentration of half-maximal effect; 0% is about no effect; nearly all actives have a fitted effect of over 55% in size
NS1 inh = blocks influenza NS1 protein function; Potency, µM (titrated, usually from 46.1 µM), for the others: top-dose activity, positive = more growth; 270,000 compounds, 0.4% hits; AID 2326; note: potency is the fitted concentration of half-maximal effect; actives are rising curves; nearly all actives have a fitted effect of over 50% in size
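OD600 was taken as the measure of yeast growth restored by compound in an NS1-expressing S. cerevisiae strain. Cells had been washed out of glucose medium and diluted 1:100 into galactose -URA medium, pH 6.0.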
Cycloheximide cs = counter-screen hit for Shiga toxin inhibitors, cycloheximide; 300,000 compounds, 12% hits; cell reporter, cycloheximide protein synthesis inhibition counterscreen; max response, %; in the data active = max response mostly above about 13%, no sharp cut-off; inactive = mostly below about 14%; note: read at 38.3 µM for the half of the compounds with a filed dose; 0% is about no effect
Shiga toxin inh = inhibitors of Shiga toxin in Vero cells; 290,000 compounds, 9.2% hits; Vero cells, Shiga toxin protein synthesis inhibition reporter; inhibition, % at 38.7 µM; in the data active = inhibition mostly above about 28%, no sharp cut-off; inactive = mostly below about 43%; note: 0% is about no effect
The depositor's hits bear a star; u = inconclusive; x = no result given; + = active, no number; [ ] = dose if it differs, or a comment. Unless noted, calls come from the whole dose curve.

SMILES	LmPK inh	Tb PYK inh	SARS PLP yeast	NS1 inh	Cycloheximide cs	Shiga toxin inh
O=C(Nc1cccc(Cl)c1)Nc1csc([N+](=O)[O-])c1	7.4%	-7.1%	-7.5%	-61.3%	15.5*	46.2*
COc1cc(C(=O)Oc2ccccc2/C=N/NC(=O)c2ccc(C)c(Cl)c2)cc(OC)c1OC	2.1%	-10.1%	-9.3%	12.4%	-2.3	-10.0
COC(=O)c1ccc(/C=N/Nc2nc(-c3ccccc3)cs2)cc1	3.7%	-4.5%	16.5%	-2.0%	13.7	3.0
CC(C)(C)C(=O)c1cnc(Nc2ccccc2Cl)s1	u	-12.2%	x	2.6%	58.6*	67.4*
Cc1ccc(C(=O)Nc2ccccc2OC(F)F)cc1	-11.6%	-0.1%	-8.8%	-17.1%	37.1*	44.8*
O=C1NC[C@@H](c2ccccc2)OC(=O)[C@H](Cc2ccc(F)cc2)C/C=C\C[C@@H]1CC(=O)N(CCO)Cc1ccccc1	x	1.8%	1.2%	x	x	x
CCC(Nc1ccc(-c2nc(-c3cccnc3)no2)cc1[N+](=O)[O-])c1ccccc1 (stereo unspecified)	x	1.9%	x	x	x	x
O=C(NCc1ccc(Cl)cc1)Nc1ccc(F)cc1	0.5%	1.6%	0.4%	1.4%	48.7*	28.7
Cc1cccc(-c2onc3ccc(C(=O)/C=C/N(C)C)cc23)c1	8.5%	3.9%	-4.7%	16.3%	9.6	-2.9
COc1ccccc1/C=C\C(=O)NCC(=O)N/N=C/c1cccc(OC)c1O	7.9%	-1.2%	5.1%	10.2%	-1.3	-6.3
Cc1nc2ccccc2c(=O)n1Cc1ccco1	6.3%	0.8%	0.1%	4.9%	0.3	-9.0
COc1ccc(Cl)cc1/C=C/c1ccc2cccc(O)c2n1	1.2%	-0.5%	-1.2%	2.0%	46.0*	73.0*
Cc1ccccc1-c1nnc(SCC(=O)Nc2cccc(C)c2C)o1	2.6%	0.0%	9.9%	-10.2%	-2.7	12.1
C[C@H](CO)N1C[C@H](C)[C@@H](CN(C)C)Oc2c(NS(=O)(=O)c3cn(C)cn3)cccc2C1=O	x	-1.9%	3.7%	x	x	x
CCCCS(=O)(=O)c1oc(-c2ccc(F)cc2)nc1S(=O)(=O)c1ccc(C)cc1	x	8.1%	x	x	x	x
COC(=O)c1ccc2c(c1)SC1=C(CCCC1=O)N2	-1.9%	-3.2%	10.6%	3.7%	21.0*	+
CC(=O)c1cccc(NC(=O)CCOc2ccccc2)c1	-5.8%	-0.5%	-1.2%	-9.7%	24.9*	50.7*
CCc1ccc2[nH]c(C(=O)Nc3ccc(Br)c(C)n3)cc2c1	-0.6%	-16.4%	1.1%	1.3%	31.7*	136.6*
OC(c1ccccc1)(c1ccccc1)c1ncc[nH]1	x	1.4%	0.6%	x	x	x
O=C(NCc1ccc(F)cc1)Nc1ccccc1	8.0%	6.1%	0.4%	-9.1%	37.3*	79.1*
CCOc1ccc(C(=O)/C=C/c2ccccc2C(F)(F)F)cc1	-3.8%	-0.6%	0.3%	2.5%	21.4*	21.9
COc1cc(/C=N/NC(N)=S)ccc1OC(=O)c1ccc(C)cc1	-0.4%	-0.8%	16.6%	-7.2%	5.8	-29.6
COc1ccccc1NC(=O)Cn1c(=O)oc2cc(S(=O)(=O)NCc3ccccc3)ccc21	x	1.0%	x	x	x	x
Cc1cc(/C=N/n2cnnc2)c(C)n1-c1ccc(OCc2ccccc2F)cc1	2.8%	4.4%	-28.1%	-97.3%	25.8*	24.9
O=C(O)/C=C/c1ccc(Oc2ncccn2)cc1	-5.7%	-1.9%	-0.8%	1.8%	-1.3	3.1
SMILES	LmPK inh	Tb PYK inh	SARS PLP yeast	NS1 inh	Cycloheximide cs	Shiga toxin inh
FC(F)Oc1ccc(N=C2SCC3CCCCN23)cc1 (stereo unspecified)	-0.6%	2.8%	1.0%	-9.3%	52.8*	131.2*
O=C(COC(=O)/C=C/c1cccc(Br)c1)NCc1cccs1	x	-0.1%	1.8%	x	x	x
O=C(c1ccccn1)N(Cc1cccs1)C1(C(=O)NC2CCCCC2)CCCCC1	1.3%	-1.1%	-1.4%	x	6.3	5.4
O=C(Nc1cccc(C(=O)O)c1)Nc1ccc2c(c1)OCO2	-7.4%	-16.3%	-3.3%	u	29.7*	36.1*
COc1cc(/C=N/N2CCCCC2)cc(OC)c1O	-28.4%	u	0.0%	3.8%	8.4	23.8
O=C(NCc1ccccc1)c1ccco1	0.6%	-7.0%	-26.2%	-2.4%	-2.1	4.4
CCn1c(=O)c2cc(C(=O)N3CCN(c4cccc(Cl)c4)CC3)sc2c2ccccc21	x	-2.1%	x	x	x	x
CCOC(=O)/C(=C/c1ccc(OC(=O)c2ccccc2)cc1)C(C)=O	-3.2%	-17.7%	-138.4%	-78.9%	6.9	38.8*
CN(C)c1ccc(/C=C2\N=C(C(C)(C)C)OC2=O)cc1	-2.0%	-1.9%	-3.3%	-0.6%	7.2	-0.7
O=C(c1ccc(S(=O)(=O)N2CCCC2)cc1)N1CCN(c2cccc(Cl)c2)CC1	4.9%	-1.9%	21.2%	10.5%	-1.8	-8.9
CCN(CC)S(=O)(=O)c1ccc(C(=O)Nc2cc(C)cc(C)c2)cc1	3.9%	-1.4%	-2.8%	-47.6%	-2.2	-12.8
Fc1cccc2sc(Nc3nc4cc5c(cc4s3)OCO5)nc12	-8.2%	-4.8%	-41.2%	-9.9%	70.4*	116.2*
COc1ccc(C2=NNC(c3cc(Cl)cc4c3OCOC4)C2)c(O)c1 (stereo unspecified)	0.4%	x	0.3%	15.4%	17.1*	47.7
CC1CC1C(=O)Nc1ccc(-c2ccccc2)cc1 (stereo unspecified)	-0.3%	0.1%	-30.5%	-7.2%	44.8*	82.6*
C=CCn1c(C)cc(C(=O)COc2ccc(S(=O)(=O)N3CCCC3)cc2[N+](=O)[O-])c1C	1.4%	-3.4%	-6.3%	u	13.2*	13.8
Cc1ccc(-c2cc(NC=O)c3ncc(-c4cnn(C)c4)n3c2)cc1	x	-1.1%	x	x	x	x
CC(C)N1CCc2c(sc(NC(=O)c3nc4ccccc4s3)c2C(N)=O)C1	0.0%	1.1%	-1.3%	x	17.8	47.4
C#CCSc1nnc(-c2ccc(OC)cc2)o1	-3.5%	-8.0%	19.4%	-95.1%	36.9*	45.7
O=C(NCCSc1ccccc1)c1ccc(CN2CCOCC2)cc1	3.9%	2.1%	-0.7%	-13.4%	35.5*	62.5*
CCN(C(=S)Nc1cccc2ccccc12)c1ccccc1	x	-8.2%	x	x	x	x
CCOc1ccc(-n2c(C)nc(O)c2N=Nc2ccccc2)cc1	4.1%	0.0%	-1.1%	x	17.3*	67.4
Cc1cc(NC(=O)/C=C/c2cccc(F)c2)n(-c2nc3ccccc3[nH]2)n1	2.8%	-4.2%	19.3%	19.5%	12.1	-2.9
CCCCOC(=O)Nc1ccc(C(=O)OCCC)cc1	-3.8%	-9.4%	-7.2%	-64.2%	29.4*	134.3*
